# Screening data: PubChem BioAssay, National Center for Advancing Translational Sciences (NCATS)
# An excerpt weighted towards active compounds, which were near 20% of everything screened.
# Pf growth 96h: P. falciparum growth inhibition at 96 hour, primary screen for plastid delayed-death inhibitors. actives 6.9% (n = 320,000). AID 504834. Potency, µM (doses to about 28.7 µM), inactives show at the top dose activity change, negative = inhibition, actives largely listed as inhibitors. P. falciparum luciferase reporter growth, 96 h; further: potency means the concentration at half of the fitted maximal effect; on the % scale 0 is the no-effect control and ±100 the full control effect
#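 Compounds incubated with erythrocytes infected by luciferase-expressing P. falciparum (2% hematocrit, 0.05% parasitemia final) for 96 hours, 37 C in 5% CO2. Growth inhibition scored as decreased luciferase luminescence.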
# Pf growth 48h: P. falciparum growth inhibition at 48 hours (one generation); Potency, µM (highest dose often 28.7 µM), for the others: top-dose activity change, negative = inhibition, actives largely listed as inhibitors; AID 504832; actives 5.9% (n = 310,000); P. falciparum luciferase growth in erythrocytes, 48 h; further: potency means the concentration at half of the fitted maximal effect; on the % scale 0 is the no-effect control and ±100 the full control effect
#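 Here the parasites carry a stable luciferase gene and grow inside erythrocytes in Albumax-based RPMI medium with compound for one erythrocytic cycle. Activity is scored as loss of luminescent signal.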
# HCMV inh: human cytomegalovirus inhibition; activity change, negative = inhibition, % at 57.5 µM; actives 4.5% (n = 410,000); HFF cells, HCMV-luciferase reporter, 72 h; stronger effect = lower value; in the data active means activity change below about -60%; inconclusive means no clear call, values can overlap the other calls; inactive means above about -39%; further: on the % scale 0 is the no-effect control and ±100 the full control effect
#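 Two compound doses tested in HFFs infected with HCMV-luciferase, MOI 1 PFU/cell, 72 h at 37C. Lysate luminescence read with OneGlo; data normalized against buffer-only and 10uM Salinomycin inhibitor controls.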
# Cycloheximide cs: affects cycloheximide protein synthesis inhibition readout, counter-screen | cell reporter, cycloheximide protein synthesis inhibition counterscreen | max response, % | actives 12% (n = 300,000) | AID 2314; in the data active means max response mostly above about 13%, no sharp cut-off; inactive means mostly below about 14%; further: read at 38.3 µM for the half of the compounds with a filed dose; 0% is about no effect
# Shiga inhibitor: inhibitors of Shiga toxin in Vero cells; Vero cells, Shiga toxin protein synthesis inhibition reporter; inhibition, % at 38.7 µM; actives 9.2% (n = 290,000); in the data active means inhibition mostly above about 28%, no sharp cut-off; inactive means mostly below about 43%; further: 0% is about no effect
# The depositor's hits bear a star; ? = inconclusive; · = no result given; + = active, no number; ! = not confirmed by another sample. Unless noted, the call rests on the fitted dose curve; in most records, active means well fitted inhibition curve with a large enough effect; inconclusive means small, poorly fitted or top-dose-only effect, or another doubt; inactive means no such curve, though single readings can be large or run the other way.
SMILES,Pf growth 96h,Pf growth 48h,HCMV inh,Cycloheximide cs,Shiga inhibitor
COc1ccc(NC(=O)c2ccc(S(=O)(=O)N(C)c3ccccc3)cc2)cn1,?,?,-62*,15,16
CCCCN(C(=O)COC(=O)CSc1cc(C)c2ccccc2n1)c1c(N)n(CCC)c(=O)[nH]c1=O,6%,12%,-5,-2,3
Cc1cc(NC(=O)c2cc(C3CC3)on2)no1,-4%,95%,50,40*,73*
COc1ccccc1NC(=O)CSCc1cc(=O)c2cccc(Cl)c2[nH]1,·,·,24,·,·
O=C(Cc1nnc(NC(=O)Nc2ccc(F)cc2)s1)NCc1ccccc1,-7%,0%,0,1,-4
CC(C)(C)C(c1nc2ccccc2[nH]1)n1c(-c2cc(Cl)cc(Cl)c2)nc2ccccc21 (stereo not drawn),·,·,16,·,·
CCCSc1nnc(NC(=O)CCc2ccccc2)s1,-7%,15%,-31,-3,-6
CC(C)C[C@H](NC(=O)c1nc[nH]c1C(=O)NCCCCCNC(=O)OC(C)(C)C)C(=O)OC(C)(C)C,?,7.4µM*,45,-2,-10
O=S(=O)(Nc1ccncc1)c1cc(Cl)ccc1Cl,-12%,6%,-9,-2,5
OCCCNCc1ccc(-c2ccccc2)cc1,13%,?,-16,1,30
COc1ccccc1OCCNC(=O)c1cc(F)c(F)cc1Cl,?,38%,99,30*,25*
COc1ccc(OS(=O)(=O)Cc2ccccc2)cc1,7%,38%,?,20*,41*
COc1ccc(CN(Cc2ccco2)C(=O)COc2ccc(Cl)cc2C)cc1,·,·,42,·,·
COc1ccc(CN(C(=O)c2cc3ccccc3oc2=O)C2CCCC2)cc1,4%,-17%,26,-1,12
CC(C)C[C@H]1CNC(=O)C(=O)N1C[C@@H]1CCCN1C[C@H](Cc1ccccc1)N1C[C@H](Cc2ccccc2)N(CCc2ccccc2)C(=O)C1=O,·,·,-9,·,·
COc1cc(/C=C2\SC(=S)N(Nc3ccccc3)C2=O)ccc1O,1%,46%,52,51*,62*
CCc1ccc([C@H]2[C@@H]3C(=O)C[C@@H]4C(=O)NC(=O)[C@@H]4[C@@H]3CN2S(=O)(=O)c2ccc(C)cc2)cc1,·,·,6,·,·
O=C(Cn1cnc([N+](=O)[O-])c1)Nc1ccccc1C(F)(F)F,-5%,61%,77,-1,-2
N#Cc1cc2c(nc1SCC(=O)Nc1cc(Cl)cc(Cl)c1)C1CCN2CC1,?,?,4,-4,-12
COc1ccc(NC(=O)CN2C(=O)NC(C)(c3ccc(C)cc3)C2=O)cn1 (stereo not drawn),?,-24%,0,·,·
COC(=O)C1=C(c2ccc(F)cc2F)C[C@@H]2CC[C@H]1N2C(=O)N1CCCC1,3%,?,-29,·,·
O=C(NCCc1ccccc1)c1cc2sccc2n1Cc1ccccc1,?,?,13,15,19
CCCc1cc(=O)oc2cc(C)cc(OC(C)C(=O)NCc3ccncc3)c12 (stereo not drawn),2.9µM*,3.3µM*,23,-4,11
COc1cc(CCN2C(=O)c3cccc4cccc(c34)C2=O)c(S(=O)(=O)N2CCCCCC2)cc1OC,2.3µM*,?,1,-3,5
CC(=O)O[C@]1(C(C)=O)CC[C@H]2[C@@H]3C=C(Cl)C4=CC(=O)CC[C@]4(C)[C@H]3CC[C@@]21C,?,12µM*,?,3,24
SMILES,Pf growth 96h,Pf growth 48h,HCMV inh,Cycloheximide cs,Shiga inhibitor
Cc1ccc(COc2coc(CN3CCN(C(=O)c4ccco4)CC3)cc2=O)cc1,?,12µM*,1,·,·
CCOc1ccc(C(=O)OCC(=O)N(Cc2ccccc2)Cc2ccccc2)cc1OC,?,12µM*,-8,·,·
O=C(NC(NC(=S)N1CCOCC1)C(Cl)(Cl)Cl)c1ccc(Cl)cc1 (stereo not drawn),-5%,?,-17,-5,-3
Cc1cc(-c2ccco2)n(CC(=O)NCc2ccccc2)n1,-22%,·,6,-5,-8
O=C(CCNC(=O)c1ccccc1Cl)NCC(c1ccco1)N1CCCC1 (stereo not drawn),-1%,-25%,-20,·,·
N=C(N)SCc1cn(-c2ccccc2)nc1-c1ccc(Br)cc1,0%,0%,-87*,-9,-34
C[C@H](O)[C@H]1CC[C@H]2[C@@H]3CCC4=CC(=O)CC[C@]4(C)[C@H]3CC[C@]12C,-16%,-4%,-28,-1,-13
OCC1(Cc2cccc(Cl)c2)CCCN(Cc2cn[nH]c2C2CCCCC2)C1 (stereo not drawn),8%,12µM*,-27,-1,-6
O=C(NC(=S)Nc1ccc(N2CCCC2)cc1)c1ccc(F)cc1,34%,?,-28,-2,6
COc1ccc(-n2nc(C(=O)NCC(=O)NCCC3=CCCCC3)c3ccccc3c2=O)cc1OC,9.3µM*,?,-7,-2,-10
CCN(CC)CCN(Cc1cc2cc3c(cc2[nH]c1=O)OCO3)C(=S)NCCOC,-7%,2%,9,-3,·
Clc1ccc(CSc2snnc2-c2ccccc2)c(Cl)c1,?,15%,1,43*,98*
Cc1ccc(N=Cc2c(O)c3ccccc3oc2=O)c(C)c1,9%,17%,10,30*,17
Cc1ccc(NC(=O)C(=O)NCc2ccc(/C=N/NC(=O)c3c(C)nc4ccccn34)o2)cc1,70%,30%,28,28*,39
CCCC(=O)N(Cc1cc(=O)[nH]c2ccccc12)c1ccccc1C,?,?,-73*,-5,-2
CCOC(=O)Nc1csnn1,2%,-6%,-31,1,-11
CCc1ccc2c(c1)C1(C(=O)N2)N2CCCC2C(C(=O)c2ccc3ccccc3c2)C12C(=O)Nc1ccccc12 (stereo not drawn),2.3µM*,?,?,46*,65*
C=C1C2(C(=O)Nc3nccs3)CCC(C2)C1(C)C (stereo not drawn),·,1.2µM*,-22,10,-7
CC(C)c1ccc2[nH]c3nc(SCC(=O)N4CCOCC4)nnc3c2c1,?,104%,70,23,32
COc1ccc(OC)c(CCNC(=O)CCn2c(=O)c3cccn3c3ccc(F)cc32)c1,·,·,-34,·,·
CCc1ccccc1NC(=O)C1CCCN(c2nn3c(=O)cc(C)nc3s2)C1 (stereo not drawn),10µM*,?,17,-2,-1
O=C(NCCO)c1ccc(Cl)c(Cl)c1,15µM*,14%,-5,-6,-24
CCOCCCNC(=S)N(CCN(C)C)Cc1cc2cc3c(cc2[nH]c1=O)OCCO3,239%,?,25,-1,·
C=CCN1C=C2C(=O)C(C)(OC(=O)CCC(=O)OC)C(=O)C=C2C=C1C1CC1 (stereo not drawn),2.6µM*,7.4µM*,40,0,-5
O=C(/C=C/c1ccccc1)Nc1cccc(S(=O)(=O)Nc2ccccc2F)c1,-1%,7%,-33,10,39*
O=C(COC(=O)c1ccccc1C(=O)OCC(=O)NCCc1c[nH]c2ccccc12)NCCc1c[nH]c2ccccc12,12µM*,9.3µM*,64,·,·
COc1ccc(S(=O)(=O)NCC2CCCN(Cc3cccnc3)C2)cc1 (stereo not drawn),-40%,-17%,10,2,-2
Clc1ccccc1CNc1nc2ccccc2n2cnnc12,-1%,-3%,0,-2,10
COc1ccc(-c2cnc3c(NC=O)cc(-c4ccc(N(C)C)cc4)cn23)cc1OC,·,·,19,·,·
COc1ccc(-c2nnn(Cc3nc(N)nc(N4CCOCC4)n3)n2)cc1OC,-13%,-10%,110,1,-20
